Results taken from PubChem BioAssay AID1159580 (chemical genetic matrix, 2015).
Values joined by “and” are separate entries in the source; they are usually repeats but may differ in a detail not shown here. Equal values may be shown once. Out of some 5,500 compounds screened, about 2,000 (36%) were called active. Not shown: some 18% with an inconclusive outcome. Cut-off read from the data, not from the text of the source: active = normalized growth mostly below about 0.91 (no sharp cut-off); inconclusive = no clear call, values can overlap the other calls; inactive = mostly above about 0.92. The list shows a part of the results.

Assay: chemical genetic growth profiling, strain panel (AID 1159580);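 note: tested at 20 µM; growth read once vehicle control cultures reached saturation at 30 °C; 1 = growth at the plate median or of vehicle wells; lower values mean less growth of the strain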
Conditions: S. cerevisiae deletion strains, growth OD

Measured: normalized growth

CC(=O)N[C@@H](CC(C)C)C(=O)O
inactive: locus YAL013W, strain DEP1, hits give low values 0.983 | locus YAL021C, strain ccr4, hits give low values 1 | locus YAL026C, strain drs2, hits give low values 0.989 | locus YAL030W, strain snc1, hits give low values 1 | locus YBL061C, strain skt5, hits give low values 0.986 | locus YBR009C, strain hhf1, hits give low values 0.99 | locus YBR021W, strain FUR4, hits give low values 1 | locus YBR023C, strain chs3, hits give low values 1 | locus YBR171W, strain sec66, hits give low values 0.981 | locus YBR229C, strain ROT2, hits give low values 0.996 | locus YBR231C, strain swc5, hits give low values 0.972 | locus YBR279W, strain paf1, hits give low values 1 | locus YCL011C, strain gbp2, hits give low values 1.01 | locus YCL016C, strain dcc1, hits give low values 0.995 | locus YCL029C, strain bik1, hits give low values 0.97 | locus YCL069W, strain vba3, hits give low values 0.996 | locus YCR088W, strain abp1, hits give low values 1 | locus YDL005C, strain med2, hits give low values 0.991 | locus YDL035C, strain GPR1, hits give low values 0.985 | locus YDL040C, strain nat1, hits give low values 0.988 | locus YDL074C, strain BRE1, hits give low values 1.02 | locus YDL101C, strain DUN1, hits give low values 0.994 | locus YDL134C, strain PPH21, hits give low values 0.987 | locus YDL185W, strain tfp1, hits give low values 0.944 | locus YDL192W, strain arf1, hits give low values 0.986 | locus YDR001C, strain nth1, hits give low values 1 | locus YDR069C, strain doa4, hits give low values 0.971 | locus YDR101C, strain arx1, hits give low values 0.989 | locus YDR137W, strain rgp1, hits give low values 1 | locus YDR150W, strain NUM1, hits give low values 0.983 | locus YDR159W, strain sac3, hits give low values 0.961 | locus YDR162C, strain NBP2, hits give low values 0.981 | locus YDR195W, strain ref2 0.948 | locus YDR297W, strain sur2, hits give low values 0.991 | locus YDR318W, strain mcm21, hits give low values 0.97 | locus YDR334W, strain swr1, hits give low values 0.989 | locus YDR335W, strain msn5, hits give low values 0.987 | locus YDR388W, hits give low values 0.989 | locus YDR392W, strain spt3, hits give low values 1.02 | locus YDR502C, strain sam2, hits give low values 0.972 | locus YEL003W, strain gim4, hits give low values 0.989 | locus YEL037C, strain rad23, hits give low values 0.994 | locus YEL061C, strain CIN8 (second series), hits give low values 0.986 | locus YEL061C, strain CIN8, hits give low values 0.993 | locus YER015W, strain faa2, hits give low values 0.993 | locus YER016W, strain bim1, hits give low values 1.01 | locus YER110C, hits give low values 0.97 | locus YER111C, strain swi4, hits give low values 0.988 | locus YER155C, strain BEM2 (second series), hits give low values 0.98 | locus YER155C, strain BEM2, hits give low values 0.992 | locus YER167W, strain BCK2, hits give low values 0.98 | locus YFR010W, strain ubp6, hits give low values 0.98 | locus YGL078C, strain dbp3, hits give low values 0.975 | locus YGL086W, strain mad1, hits give low values 0.996 | locus YGL167C, strain pmr1, hits give low values 0.972 | locus YGL173C, strain kem1, hits give low values 0.97 | locus YGL227W, strain vid30, hits give low values 0.98 | locus YGL240W, strain doc1, hits give low values 0.972 | locus YGL248W, strain PDE1, hits give low values 1.01 | locus YGL253W, strain hxk2, hits give low values 0.986 | locus YGR135W, strain pre9, hits give low values 0.945 | locus YGR252W, strain gcn5, hits give low values 1 | locus YHR013C, strain ard1, hits give low values 1.01 | locus YHR027C, strain rpn1, hits give low values 1 | locus YHR030C, strain SLT2, hits give low values 0.975 and 1.04 | locus YHR079C, strain IRE1 (second series), hits give low values 0.985 | locus YHR079C, strain IRE1, hits give low values 1.02 | locus YHR094C, strain hxt1, hits give low values 0.984 | locus YHR129C, strain ARP1, hits give low values 0.992 | locus YHR142W, strain chs7, hits give low values 0.992 | locus YHR200W, strain rpn10, hits give low values 0.978 | locus YIL066C, strain RNR3, hits give low values 1.01 | locus YIL073C, strain SPO22, hits give low values 0.849 | locus YIL125W, strain kgd1, hits give low values 0.992 | locus YIR030C, strain dcg1, hits give low values 0.969 | locus YJL092W, strain hpr5, hits give low values 0.989 | locus YJL095W, strain BCK1 (second series), hits give low values 0.98 | locus YJL095W, strain BCK1, hits give low values 1.04 and 1.03 | locus YJL115W, strain asf1, hits give low values 1 | locus YJL129C, strain trk1, hits give low values 0.959 | locus YJL134W, strain LCB3, hits give low values 0.984 | locus YJL154C, strain vps35, hits give low values 0.994 | locus YJL164C, strain tpk1, hits give low values 1.01 | locus YJL166W, strain qcr8, hits give low values 0.972 | locus YJL168C, strain set2, hits give low values 0.997 | locus YJL187C, strain SWE1 (second series), hits give low values 1.02 | locus YJR043C, strain POL32, hits give low values 1.02
